In PubChem BioAssay AID1321 (The Scripps Research Institute Molecular Screening Center, 2008):
Hit rate of the full screen: of about 220,000 compounds, about 2,600 (1.2%) were called active. The sample holds actives, similar compounds and a random draw of the others, so the mix is not that of the screen. Values without a mark were called inactive.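 How the source made its calls: active means activation above the mean of all tested compounds plus 3 SD, set per screening run (cut at about 8.8% in these data); inactive means the rest.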

What follows are molecules tested against Wee1-like protein kinase (Homo sapiens) (UniProt P30291) (assay: compounds stabilizing Wee1-luciferase fusion – cell-based, HeLa, Wee1K328M-luciferase, luminescence, primary screen (AID 1321;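 further: cells exposed to compound for 20 h before luminescence read; 0% = DMSO alone and 100% = MG132 at 30 µM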)). Conditions: HeLa Luc-Wee1K328M stability, at 5 µM, active compounds read high, 100% = proteasome inhibitor MG132 effect.

| SMILES | reporter increase |
| --- | --- |
| CC(C)n1c(=S)[nH]c2cc(C(F)(F)F)ccc21 | -2.42% |
| CCS(=O)(=O)N1CCC(C(=O)N2CCN(c3ccccc3)CC2)CC1 | -1.23% |
| O=C(O)C1CCN1C1CCCCC1 (configuration not stated) | 8.91% (active) |
| Cc1ccc(/C=N/NC(=S)NC2CCCCC2)o1 | 3.18% |
| CC(C)(C)c1cc(P(=O)(c2ccccc2)c2ccccc2)ccc1O | 0.95% |
| CN1C(=O)/C(=C/C=C2\SCCN2C)OC1=S | 9.67% (active) |
| COCCN(Cc1cc2cc3c(cc2nc1Cl)OCO3)C(=O)c1cccc(C)c1 | -2.99% |
| COc1ccc(/C=N/NC(=O)CNC(=O)c2ccc(S(=O)(=O)N3CCCC3)cc2)c(OC)c1 | 0.74% |
| CCOC(=O)COc1nc(C)cc(C(F)(F)F)c1C#N | 8.86% (active) |
| CN(CC(O)COc1ccc(S(=O)(=O)N2CCOCC2)cc1Cl)C1CCCCC1 (configuration not stated) | -3.05% |
| CC(=O)N1CCC(N(C(=O)Nc2ccc(Cl)cc2)C(C)C)CC1 | -1.37% |
| CC1=NOC(=O)/C1=C\c1ccccc1 | -0.32% |
| NC(=O)Cc1ccc2c(c1)[nH]c1ccccc12 | 0.52% |
| COc1ccc(CCNC(=O)COC(=O)C2CCCCC2)cc1 | -1.3% |
| Cc1ccc(C(=O)Nc2nc(N)n(-c3ccccc3)n2)cc1 | -0.93% |
| O=C(O)c1cccnc1Sc1ncnc2sc3c(c12)CCC3 | -1.76% |
| COc1cccc(/C=N/NC(=O)CNC(=O)c2ccc(S(=O)(=O)N3CCOCC3)cc2)c1OC | 12.4% (active) |
| C=CCc1ccc(OCCOc2cccc(/C=N/n3cnnc3)c2)c(OC)c1 | 0.6% |
| COc1ccc(-n2ncc3c(N4CCCc5ccccc54)ncnc32)cc1 | 3.61% |
| O=S(=O)(Nc1ncccn1)c1ccc(NS(=O)(=O)c2cccc(Cl)c2Cl)cc1 | 9.1% (active) |
| N#Cc1ccccc1Sc1ccccc1C(=O)OCC(=O)NC1CCCCC1 | 2.45% |
| CC(=O)c1cccc(CN2CCC(CO)(Cc3ccccc3)CC2)c1 | -2.2% |
| CC(C)(C)NC(=O)CN(C(=O)c1ccc(Cl)nc1)c1cccc2ccccc12 | -1.92% |
| CCOC(=O)C1=C(c2ccccc2)NC(=S)NC1c1ccc(Cl)cc1 (configuration not stated) | 3.7% |
| Cc1cc(C)c2c(n1)nn1c(-n3ccnc3)cc(C)nc21 | 2.99% |

| SMILES | reporter increase |
| --- | --- |
| CCN(CC)CCOc1ccc2c(c1)C(=NNC(=O)c1ccccn1)c1cc(OCCN(CC)CC)ccc1-2 | 13% (active) |
| O=c1ccnc(Nc2ccc(Cl)cc2)[nH]1 | 1.16% |
| CCOc1ccc(CN(Cc2ccco2)S(=O)(=O)c2ccc(-n3cnnn3)c(OC)c2)cc1 | 1.7% |
| NC(=S)N/N=C/c1coc2cc(Cl)ccc2c1=O | 7.29% |
| CC(=O)Nc1ccc(-c2csc(NC(=O)Nc3ccccc3)n2)cc1 | 16.9% (active) |
| CCCC(=O)n1nc(-c2ccccc2)nc1N | -0.53% |
| CC(=O)Nc1cccc([N+](=O)[O-])c1 | 1.71% |
| Cc1ccc(S/C(=N\S(=O)(=O)c2ccc(Cl)cc2)c2ccccc2)cc1 | 0.58% |
| COc1cc(/C=C2/C(=O)NN(c3ccc(F)cc3)C2=O)cc([N+](=O)[O-])c1O | -0.14% |
| O=P(O)(CN1CCCCCC1)C1Cc2ccccc2C1 | 2.27% |
| CCOC(=O)C1CCN(C(c2cc3cc(C)cc(C)c3[nH]c2=O)c2nnnn2C2CCCCC2)CC1 (configuration not stated) | 1.1% |
| Cc1ccccc1NC(=S)NNC(=O)c1cccc(Br)c1 | -1.44% |
| OCCC1CN(Cc2ccc(Oc3ncccn3)cc2)CCN1CCc1ccccc1 (configuration not stated) | -0.52% |
| Nc1c(C(=O)NCc2ccccc2)sc2nc3c(cc12)C(=O)CCC3 | 2.8% |
| c1ccc(Nc2nc(-c3ccncc3)cs2)nc1 | 11.1% (active) |
| COCCCNC(=S)NC(=O)c1ccccc1 | 1.37% |
| O=C(Cc1cc(=O)[nH][nH]1)N/N=C/c1ccccc1[N+](=O)[O-] | -4.24% |
| C/C=C/c1ccc(OCCCCN2CCC(C)CC2)c(OC)c1 | 28.9% (active) |
| O=c1cc(CSc2ccccn2)nc(N2CCN(c3ccccc3)CC2)[nH]1 | 10.3% (active) |
| O=C(N/N=C/c1ccco1)c1csc2c1CCCC2 | 9.05% (active) |
| OCC1(Cc2ccccc2)CCN(Cc2cc3ccccc3o2)CC1 | -0.66% |
| Cc1cc(C)nc(NC(=O)/C=C/c2ccc(Cl)cc2)n1 | -2.67% |
| COc1ccc(-c2csc(Nc3ccccn3)n2)cc1 | 0.98% |
| Cc1nnc(C)c2c(C)n(N)c(C)c12 | 3.05% |
| S=c1[nH]nc(-c2ccncc2)n1/N=C/c1ccccc1Cl | -0.32% |

| SMILES | reporter increase |
| --- | --- |
| Cc1coc2cc3oc(=O)c(CCC(=O)O)c(C)c3cc12 | 5.73% |
| CCOc1ccc(N2C(=O)CC(N(O)c3ccccc3)C2=O)cc1 (configuration not stated) | 7.01% |
| CCOc1ncccc1C(=O)OCC(=O)NC1CC1 | -1.43% |
| CCOC(=O)c1c(C)oc2cc(Br)c(OCC(N)=O)cc12 | 8.52% |
| CCCc1nc(-c2cc3cc(C)ccc3[nH]c2=O)no1 | -2.96% |
| COC(=O)Cn1c(O)c(N=NC(=O)OC)c2ccccc21 | -1.42% |
| O=C(CSc1nnc2n1CCCN2)c1ccccc1 | 1.24% |
| O=C(Cc1nc2ccccc2[nH]c1=O)c1ccc(Cl)cc1 | 3.48% |
| Cc1c(Br)c([N+](=O)[O-])nn1CC(=O)N1CCN(Cc2ccccc2)CC1 | 9.26% (active) |
| COc1ccccc1NC(=O)C1=C(C)Nc2nc3ccccc3n2C1c1cccs1 (configuration not stated) | 5.69% |
| O=c1[nH]c(SCc2cccc(F)c2)nc2ccccc12 | -1.83% |
| O=c1c2ccccc2nnn1CSc1nnnn1-c1ccccc1 | 9.56% (active) |
| O=C1CC(Cc2ccc(Cl)cc2)C(=O)N1c1cc(Cl)ccn1 (configuration not stated) | 2.19% |
| O=C(NNc1ccccn1)c1ccc(Cl)nc1 | -1.7% |
| CC(C)c1csc(CN2CCC(CO)(Cc3ccccc3)CC2)n1 | 11.4% (active) |
| CSc1nnc(-c2ccc(C(F)(F)F)cn2)o1 | -1.5% |
| Cc1ccc(-c2nc3ccccc3[nH]2)cc1N | 0.78% |
| COc1ccc(CC(=O)N/N=C(\C)c2ccccn2)cc1 | 3.82% |
| CCCNC(=O)NCc1ccc(N2CCCC2=O)cc1 | 10.3% (active) |
| Cc1ncn2cc(-c3ccc(Cl)cc3Cl)[nH]c(=O)c12 | -1.11% |
| CCCCN(CCCC)CC(O)Cn1c2ccccc2c(=O)c2ccccc21 (configuration not stated) | 0.32% |
| Cc1[nH][nH]c(=O)c1C(c1ccc2c(c1)OCO2)c1c(C)[nH][nH]c1=O | 1.31% |
| COc1ccc(Cl)cc1CSc1ncn[nH]1 | -0.89% |
| O=C(CCCCCN1C(=O)c2cccc3cccc(c23)C1=O)NCc1ccco1 | -0.37% |
| CS(=O)(=O)N1CCC(C(=O)N2CCN(c3ccccc3)CC2)CC1 | 11.4% (active) |

| SMILES | reporter increase |
| --- | --- |
| CCC(=O)Nc1ccc(C(=O)Nc2cccc(OC)c2)cc1 | 0.16% |
| CN(C)c1ccnc(Nc2ccc(F)cc2)c1C#N | 4.88% |
| CCCC(=O)Nc1nc2ccc(NC(=O)c3cccnc3)cc2s1 | 3.09% |
| CSCCC(NS(=O)(=O)c1ccc2c(c1)oc(=O)n2C)C(=O)NCc1ccccc1 (configuration not stated) | 5.59% |
| CCC(=O)Nc1cccc(NC(=O)c2cccnc2)c1 | 14.3% (active) |
| COCCn1c(=O)[nH]c(=O)c2cc(C(=O)c3cc(OC)ccc3O)cnc21 | 0.11% |
| COc1ccc(N2CCN(C(c3cc4ccc(C)cc4[nH]c3=O)c3nnnn3C3CCCC3)CC2)cc1 (configuration not stated) | 0.68% |
| Cn1c(=O)n(C)c2cc(NS(=O)(=O)c3ccc(F)cc3)ccc21 | 12.5% (active) |
| CCOc1ccc(OCC)c(NC(=O)C2CCN(S(=O)(=O)c3c(C)noc3C)CC2)c1 | 11.6% (active) |
| O=C(Nc1nc2ccccc2s1)c1ccc2c(c1)OCO2 | -1.51% |
| CCN(CC)CCn1cnc2c1c(=O)n(CCOC(=O)c1cc(OC)c(OC)c(OC)c1)c(=O)n2C | -2.15% |
| COC(=O)c1sccc1NC(=S)Nc1ccc(C)cc1 | 2.58% |
| Nc1nc(Nc2ccccc2)nc(NCCO)c1[N+](=O)[O-] | -3.26% |
| O=C(COC(=O)c1ccc[nH]c1=O)Nc1ccc2c(c1)OC(F)(F)O2 | 7.03% |
| Cc1cc(=O)oc2cc(OCCC[n+]3ccccc3)ccc12 | -1.76% |
| CCOc1cc2c(Cl)ncnc2c(OCC)c1OCC | -3.14% |
| O=C(N/N=C/c1coc2ccccc2c1=O)c1cc2ccccc2o1 | 2.23% |
| CC#CC[N+](C)(C)CCCCCC | 3.56% |
| O=C(NCc1ccccc1)c1ccc(S(=O)(=O)Nc2cccc(C(F)(F)F)c2)cc1 | -0.38% |
| Cc1ccc(NC(=S)N2CCCC(c3ccccc3)=N2)cc1 | -4.54% |
| CCCCCCCCCCCCN1C(=O)CSC1c1cccnc1 (configuration not stated) | -0.61% |
| CCC1CCc2c(sc(NC(C)=O)c2C#N)C1 (configuration not stated) | 1.63% |
